From PubChem BioAssay AID602192 (The Scripps Research Institute Molecular Screening Center, 2012)
Among all 2,400 compounds or so, about 750 (31%) were called active.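 Rule for the calls: active = mean activation across replicates above the hit cutoff set in the earlier primary screen (cut at about 8% in these data); inactive = the rest.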 The list is a sample of the results.

Each molecule was assayed against Melanocortin receptor 4 (Homo sapiens) (UniProt P32245) (assay: activators of MC4R arrestin recruitment – cell-based, luminescence, U2OS, confirmation (AID 602192)). Conditions: U2OS MC4R beta-arrestin recruitment, at 8.9 µM, active compounds read high, scaled DMSO 0%, Melanotan II 100%.
Chain of Melanocortin receptor 4 (Homo sapiens) (P32245 whole entry, looked up): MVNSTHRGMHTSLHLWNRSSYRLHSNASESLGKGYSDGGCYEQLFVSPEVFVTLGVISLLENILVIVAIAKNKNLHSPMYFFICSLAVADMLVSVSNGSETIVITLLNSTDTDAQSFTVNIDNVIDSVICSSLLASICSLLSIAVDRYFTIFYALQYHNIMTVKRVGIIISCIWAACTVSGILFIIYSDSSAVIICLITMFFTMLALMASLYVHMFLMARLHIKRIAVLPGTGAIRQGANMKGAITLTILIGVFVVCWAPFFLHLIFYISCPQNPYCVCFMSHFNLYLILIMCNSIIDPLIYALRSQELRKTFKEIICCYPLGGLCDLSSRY

SMILES | activation
CC(C)Oc1c(Br)cc(Br)cc1/C=N/NC(N)=S | 13.3% (active)
COc1c(Cl)cc(C(=O)Nc2ccc(Cl)cn2)cc1Cl | 2.15% (inactive)
O=C(Nc1nc(-c2ccc(-c3ccccc3)cc2)cs1)c1cnccn1 | 10.5% (active)
CCCCCCCCCCOC(=O)Cn1c(COc2cccc(OC)c2)[n+](C)c2ccccc21 | 21.6% (active)
COc1ccc(C(=O)n2nc(-c3ccc(C)cc3)nc2N)cc1OC | 0.77% (inactive)
CCOC(=O)c1[nH]c2c(c1-c1ccccc1)C(=O)CC(c1ccc(Cl)cc1)C2 (stereo unspecified) | 2.82% (inactive)
COc1ccc(Nc2oc(-c3ccccc3Cl)nc2C#N)cc1 | 6.82% (inactive)
COC(=O)c1sccc1NC(=O)CCC1CCCC1 | 0.35% (inactive)
O=C(/C=C/c1c(Cl)cccc1Cl)NCc1ccccc1 | -0.28% (inactive)
Cc1ccc(S(=O)(=O)NCCC(=O)Nc2ccc(C)c(Cl)c2)cc1C | 3.25% (inactive)
Brc1ccc(-c2csc(N/N=C/c3cccnc3)n2)cc1 | -2.16% (inactive)
CCn1c(SCC(=O)Nc2cccc(F)c2)nnc1-c1cc2cc(Br)ccc2o1 | 2.27% (inactive)
COc1ccc(C)c(Cn2c(-c3nonc3N)nc3ccccc32)c1 | -0.25% (inactive)
COc1cccc(NC(=S)NC(=O)c2c(Cl)c(C)nn2C)c1 | 0.75% (inactive)
COc1ccc2sc(-c3ccc(S(C)(=O)=O)cc3)c(C#Cc3cncn3C)c2c1 | 27.1% (active)
CCN1C[C@@H]2[C@@H]3C(=O)N(Cc4ccccc4)C(=O)[C@@H]3[C@](Cc3ccccc3)(C(=O)OC)N2C1=NC1CCCCC1 | 17% (active)
CCN1CCN(CCNC(=O)c2ccc(/C=C3/Sc4ccccc4N(Cc4cccc(C)c4)C3=O)cc2)CC1 | 9.47% (active)
COc1ccc(Cc2nnc(NC(=O)c3ccc(OC)cc3OC)s2)cc1 | -0.87% (inactive)

SMILES | activation
COc1ccc(Nc2ncnc3sc(-c4ccccc4)cc23)c(OC)c1 | 5.2% (inactive)
COc1cccc2sc(N(CCCN(C)C)C(=O)C(c3ccccc3)c3ccccc3)nc12 | 19.5% (active)
Cc1ccc(-c2csc(NC(=O)Cn3[nH]c(=O)c4ccccc4c3=O)n2)cc1 | 2.98% (inactive)
CCN(CC)C(=O)Oc1ccc(Br)cc1C(=O)Nc1ccc(F)c(Cl)c1 | -3.02% (inactive)
Cn1c(=S)sc2ccc3ccccc3c21 | 2.83% (inactive)
CSc1ccc(S(=O)(=O)NCc2ccc(Cl)cc2)cc1 | 1.19% (inactive)
O=C(CCCN1C(=O)/C(=C/c2cccs2)SC1=S)Nc1ccc(O)cc1 | 11.8% (active)
Cc1cc(/C=C(/C#N)C(=O)Nc2ccc(Cl)cc2)c(C)n1-c1cccnc1 | 0.76% (inactive)
Cc1ccc(Sc2ccc(NC(=O)c3ccc(F)cc3)cc2C#N)cc1 | 2.18% (inactive)
CCc1ccc2c(c1)cc(CN(C(=S)Nc1ccccc1Cl)C1CC1)c1nnnn12 | 0.41% (inactive)
Cc1ccc(-n2nc3cc(Cl)c(NC(=O)c4ccco4)cc3n2)cc1 | 0.27% (inactive)
Cc1ccc(CCC(=O)Nc2ncc(Cc3cc(Cl)ccc3Cl)s2)o1 | 15.2% (active)
COc1cccc(CNC(=O)c2nnn(CC(=O)Nc3cc(Cl)ccc3C)c2N)c1 | 2.75% (inactive)
COc1cccc(CNCCc2c[nH]c3ccccc23)c1OCc1ccccc1F | 32% (active)
CSc1ccc(/C=N\NC(=O)COc2ccc(Cl)cc2Br)cc1 | 4.69% (inactive)
COc1ccccc1NC(=O)Nc1nnc(Cc2ccc(F)cc2)s1 | 4.89% (inactive)
COc1ccccc1-c1cc(NC(C)=O)c2ncc(-c3ccc(F)cc3)n2c1 | 15.2% (active)
Cc1cc(OCc2cc(C(=O)NCc3cc(C(C)C)no3)no2)cc(C)c1Cl | -1.7% (inactive)
